Assay outcomes as filed in PubChem.
Rows were chosen to be rich in hits. Some 1.3% of all compounds tested hit in one or more screens of this group.
BJeLR lethal: kills HRASV12-expressing BJeLR cells. BJeLR (HRASV12) viability, CellTiter-Glo ATP luminescence, 48 h. hit rate 0.17% among 300,000. inhibition, % (no concentration beside the values); in the data active = inhibition above about 50%; inconclusive = no clear call, values can overlap the other calls
Sa ugtP lethal: kills S. aureus RN4220 lacking UgtP | S. aureus RN4220 ugtP deletion, OD600 growth, 16 h | growth inhibition, % (no concentration beside the values) | hit rate 0.54% among 330,000 | AID 1259309; in the data active = growth inhibition above about 68%
Sa RN4220 lethal: S. aureus RN4220 growth inhibition; inhibition, % (test concentration not listed); AID 1259311; hit rate 0.33% among 330,000; OD600, 16 h; in the data active = inhibition above about 85%
3CLpro inhibitor: SARS-CoV 3CLpro protease inhibition. P0C6X7. recombinant SARS-CoV 3CLpro, quenched FRET peptide cleavage. inhibition, % at 6 µM. hit rate 0.14% among 290,000. AID 1706; in the data active = inhibition above about 12%
PfHsp40 yeast: restores yeast growth despite PfHsp40 toxicity; growth rescue, % at 12.5 µM; S. cerevisiae expressing PfHsp40, growth rescue, ATP luminescence; hit rate 0.68% among 340,000; in the data active = growth rescue above about 28%, passing the limit was not always enough; inconclusive = no clear call, values can overlap the other calls;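 note: yeast W303a lacking pdr1 and pdr3 grown in galactose medium; growth measured after three days at 30 °C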
Of the large screens only hits and unclear results are named; the others gave an inactive call.

COc1ccccc1/C=C1\SC(=S)N(NS(=O)(=O)c2ccc(C)cc2)C1=O	Sa RN4220 lethal 96, PfHsp40 yeast 32
Cn1c(=O)c(C(=O)NNC(=O)c2ccc(Br)cc2)c(O)c2ccccc21	Sa ugtP lethal 100, Sa RN4220 lethal 98, PfHsp40 yeast inconclusive
Cc1ccc2c(c1)C(=O)C(=O)N2CC1COc2ccccc2O1 (stereo unspecified)	none
Clc1ccc(N=c2ssnc2Cl)nc1	Sa ugtP lethal 95
O=C(O)CN1CCNCCN(CC(=O)O)CCNCC1	PfHsp40 yeast 107 (no result: BJeLR lethal, Sa ugtP lethal, Sa RN4220 lethal, 3CLpro inhibitor)
Cc1ccc2nc(/C(C#N)=C\c3ccc([N+](=O)[O-])o3)[nH]c2c1	Sa ugtP lethal 98.7, Sa RN4220 lethal 99.5
Cc1cc(C)nc(SCc2ccc(C(=O)N/N=C/c3cccc(O)c3O)cc2)n1	PfHsp40 yeast 126 (no result: Sa ugtP lethal, Sa RN4220 lethal)
C=CCn1cnc2c(nnn2Cc2ccc(F)cc2)c1=O	none
Cc1ccc(OCC(=O)NN=Cc2ccc([N+](=O)[O-])o2)cc1	none (no result: BJeLR lethal, 3CLpro inhibitor, PfHsp40 yeast)
Cc1ccc(C(=O)NC(=S)Nc2ccc(N3CCOCC3)cc2)cc1C	none
Cc1ccc(S(=O)(=O)NC(=O)c2cccn2C)cc1	none
COC(=O)C1=C(C)N(C)C(=O)NC1c1cc2c(cc1[N+](=O)[O-])OCO2 (stereo unspecified)	PfHsp40 yeast 35
O=C(COc1ccccc1)NC1C(=O)N2C(C(=O)O)=C(Cl)CSC12 (stereo unspecified)	Sa ugtP lethal 100.7, Sa RN4220 lethal 100.7
Cc1ccc(NC(=O)c2ccccc2NS(=O)(=O)c2ccc(Cl)s2)cc1	Sa ugtP lethal 90, PfHsp40 yeast 80
C/C(=N\NC(=O)c1ccccc1NC(=O)c1ccc(Cl)cc1)c1ccncc1	BJeLR lethal 132 (no result: Sa ugtP lethal, Sa RN4220 lethal)
O=C(CSc1ncn[nH]1)Nc1c(Br)cc([N+](=O)[O-])cc1Br	none
CCC(C)c1ccc(NC(=S)NCc2ccccc2OC)cc1 (stereo unspecified)	PfHsp40 yeast 84
O=C1CNC(=O)N1	none
CC1=C(C(=O)OCc2ccccc2)N2C(=O)[C@@H](NC(=O)COc3ccccc3)[C@H]2SC1	none
Cn1cccc1-c1cc(C(=O)N/N=C/c2cc(Br)ccc2O)[nH]n1	PfHsp40 yeast 125 (no result: Sa ugtP lethal, Sa RN4220 lethal)
COc1ccc(N/N=C(/N=Nc2nc(C)cc(=O)[nH]2)c2ccccc2)cc1	BJeLR lethal 67 (no result: Sa ugtP lethal, Sa RN4220 lethal)
C=CCOc1ccc(C(=O)/C=C2/C(=O)Nc3ccccc32)cc1	none
Cc1c(C(C)C)c(=O)n(-c2ccc(S(=O)(=O)NCc3ccccc3)cc2)n1C	none
COC(=O)[C@H](CCSC)NC(=O)c1cc2c(cn1)[nH]c1ccccc12	none
O=C(/C=C/c1ccccc1)N1CCN(CCN2C(=O)c3cccc4cccc(c34)C2=O)CC1	Sa ugtP lethal 98
CCc1ccccc1N1C(=O)CC(N2CCc3ccccc32)C1=O (stereo unspecified)	PfHsp40 yeast 69
CCOc1ccc(S(=O)(=O)NC(=O)c2ccccc2)cc1	none
COc1ccc(C=C2SC(=S)NC2=O)cc1	none (no result: BJeLR lethal, Sa ugtP lethal, Sa RN4220 lethal, 3CLpro inhibitor)
CCC(CO)Oc1cc(NCc2cccc(O)c2)c2ncn(C(C)C)c2c1 (stereo unspecified)	none (no result: BJeLR lethal, 3CLpro inhibitor)
CC1(c2ccc(Cl)cc2)NC(=O)CS1 (stereo unspecified)	none
COc1cc2c(cc1OC)CN(CC(=O)Nc1ccc(F)cc1)C(C(=O)O)C2 (stereo unspecified)	PfHsp40 yeast 34.9
O=C(/C=C\c1ccco1)Nc1cc([N+](=O)[O-])ccc1F	BJeLR lethal 62
COc1ccc(CN(C)CC(=O)Nc2sc3c(c2C#N)CCC3)c(OC)c1	none
O=C1NC(=S)SC1=Cc1ccccc1Br	Sa ugtP lethal 100, Sa RN4220 lethal 100, PfHsp40 yeast inconclusive (no result: BJeLR lethal, 3CLpro inhibitor)
CCOC(=O)CN(C(=O)CSc1nnc(-c2ccc(OC)c(OC)c2)o1)c1ccc(F)cc1	none
CC(=O)Nc1ccc(S(=O)(=O)NCCCN2CCOCC2)cc1	none
Cc1ccc(OCC(=O)Nc2ccc(S(=O)(=O)Nc3cc(C)nc(C)n3)cc2)c(C)c1	none (no result: 3CLpro inhibitor)
CC(C)(C)n1nc(-c2ccc(Cl)cc2)c2c(N)ncnc21	PfHsp40 yeast 311
CCOC(=O)C1CCCN(C2CC(=O)N(c3cccc(C(F)(F)F)c3)C2=O)C1 (stereo unspecified)	PfHsp40 yeast 44
O=c1ccc2cc3c([nH]c4ccc(Br)cc43)oc-2c1O	PfHsp40 yeast 228.3
CCC(=O)Nc1ccc(NC(=O)c2ccco2)cc1	none
CSc1ccccc1NC(=O)c1cc(CC(C)C)on1	none
COc1ccc(CCNC2=C(Cl)C(=O)N(CCc3ccccc3)C2=O)cc1OC	none
Cc1ccc(S(=O)(=O)N2[C@@H](c3ccc(Cl)cc3)C(C(=O)O)=CC[C@H]2c2ccc(Cl)c(Cl)c2)cc1	PfHsp40 yeast 304 (no result: BJeLR lethal, Sa ugtP lethal, Sa RN4220 lethal, 3CLpro inhibitor)
CCCCCc1cc(=O)oc2c(C(CCN(CC)CC)c3cc(OC)c(OC)c(OC)c3)c(OC)cc(OC)c12 (stereo unspecified)	none (no result: 3CLpro inhibitor)
CCc1nc(NCCC(C)C)c(C#N)c2c1CCCC2	Sa ugtP lethal 88
O=C(CSc1nnc(-c2ccccc2)n1Cc1ccccc1)NNC(=O)c1ccccc1O	PfHsp40 yeast 166
COc1ccc(NC(=O)CSCC(=O)N(C)CC(=O)Nc2ccc(Cl)c(C(F)(F)F)c2)cc1	none (no result: 3CLpro inhibitor)
O=C(O)C1=C[C@H](c2ccc(C(F)(F)F)cc2)C[C@H](OCCCCO)O1	none (no result: Sa ugtP lethal, Sa RN4220 lethal, 3CLpro inhibitor)
CCC1=NN(C(=O)c2ccccc2O)C(O)(c2ccccc2)C1 (stereo unspecified)	PfHsp40 yeast 83 (no result: Sa ugtP lethal, Sa RN4220 lethal)
CCC(C)C1CN(C(C)CN2CCCC2CN2C(N)=NCC2Cc2ccccc2)C(=N)N1CCc1ccc(Cl)c(Cl)c1 (stereo unspecified)	Sa ugtP lethal 98, Sa RN4220 lethal 100 (no result: BJeLR lethal, 3CLpro inhibitor, PfHsp40 yeast)
CC(C)/C=C(/C(=O)c1ccc(Cl)cc1Cl)n1cncn1	PfHsp40 yeast 399
CCC(O)(CC)C(=O)NN(C(=O)CCl)c1ccccc1	none
NNC(=O)CN1CCN(c2ncc(C(F)(F)F)cc2Cl)CC1	none
NC(=O)N=Nc1c2[nH]c3ccccc3nc-2c2ccccc12	PfHsp40 yeast 45.3 (no result: Sa ugtP lethal, Sa RN4220 lethal)
COC(=O)C[C@]1(C(=O)OC)CN(C#N)N(c2ccc(Cl)cc2)C12c1ccccc1-c1ccccc12	BJeLR lethal 67
COc1cc(/C=C/C(=O)OCC(=O)NC(=O)NC(C)(C)C)ccc1OCC#N	PfHsp40 yeast 83
CCCCn1c(NC(=O)c2ccccc2)nc2ccccc21	PfHsp40 yeast 97
CSCc1cc(N(C)c2ccccc2)nc(-c2ccccc2)n1	Sa ugtP lethal 88
N#Cc1c(-c2ccc(Cl)cc2)n(O)c2ccccc12	PfHsp40 yeast 284.2 (no result: BJeLR lethal, Sa ugtP lethal, Sa RN4220 lethal, 3CLpro inhibitor)
COc1c(OC(C)=O)c(=O)n2c3ccccc3c3ccnc1c32	PfHsp40 yeast 27 (no result: 3CLpro inhibitor)
COC(/C(=N/O)c1ccc(Cl)cc1)c1ccccc1 (stereo unspecified)	PfHsp40 yeast 122 (no result: Sa ugtP lethal, Sa RN4220 lethal)
Oc1ccc(C=NN=C(c2ccccc2)c2ccccc2)c(O)c1O	none (no result: BJeLR lethal, 3CLpro inhibitor, PfHsp40 yeast)
